About 410 (8.5%) of roughly 4,800 compounds showed an effect of 50% or more. Shown is part of a subset that was picked to be rich in strong results.

The assay deals with Plasmodium falciparum. Briefly: Confirmatory screen in NF54 pLDH assay, in single point, at 2uM, 72h. It counts as functional, Erythrocyte. Particulars: timepoint 72 hour.
As to `COc1ccc(NC(=O)CN2N=C(C(=O)Nc3ccccc3)CCC2=O)cc1`, the “% Inhibition” value is -2%.
Then `CN(C)c1nccc(NC[C@H](N)c2ccccc2)n1`, with -12%; and `Cc1cc(C)cc(NC(=O)Cc2nnc3ccc(C(=O)Nc4ccccc4)cn23)c1`, with 8%.
Regarding `COc1ccccc1C1CC1c1nc(CC(=O)NC2CCCC2)no1` (configuration not stated), the “% Inhibition” value is -5%.
In the case of `O=C(c1ccccc1)c1ccc(O)c(CN2CCCN(c3ccc(C(F)(F)F)cn3)CC2)c1O`, the “% Inhibition” value is listed as 80%.
The result for `Cc1ccc(C(=O)N[C@@H](C)CCc2ccccc2)cc1S(=O)(=O)N1CCN(C)CC1` reads -22%; that for `CC1(C)c2ccccc2CCN1C(=O)CCc1ncc(-c2ccccc2)o1`, 8%.
For the compound `COCc1cnc(NC(=O)NC2(c3ncccn3)CCOCC2)s1`, the “% Inhibition” value was 10%.
In the case of `Cc1cc(-c2cncc(CN3CCCCC3)c2)ccc1F`, the “% Inhibition” value is 8%.
The result for `Cc1cc(C)n(-c2nc(Nc3ccc(Cl)cc3)nc(Nc3ccc(Cl)cc3)n2)n1` reads 87%.
The result for `COC(=O)c1ncn2c1C(=O)N(Cc1ccccc1OC)[C@](C)(C(=O)NC1CCCCC1)C2` reads 11%.
Then `COCCNc1nc(-c2ccccc2OC)c2c(N)n(-c3ccc(F)cc3)nc2n1`, with -5%.
Consider `CCOc1c(Br)cc(Cl)cc1NCC(=O)NC(=O)NC`, for which the “% Inhibition” value was 14%.
Then `CN(Cc1nccn1C)C(=O)c1cc2ccccc2[nH]1`, with 15%; and `N#Cc1c(CN(CCn2cccn2)Cc2cn3ccccc3c2C#N)cn2ccccc12`, with -22%; and `Cc1nnc(-c2ccc3ccn(CC(=O)Nc4ccc(F)c(Cl)c4)c3c2)o1`, with 96%.
For `CC(C)C1(C)CC(=O)N(C(C(=O)O)c2ccccc2)C1=O` (configuration not stated), the “% Inhibition” value is -6%.
With `Cc1nnc(CC(=O)NC2CC(OCc3ccccc3)C2(C)C)o1` (configuration not stated), the “% Inhibition” value is on record as 8%.
The result for `CCOC(=O)N1CCC(NC(=O)c2cn[nH]c2-c2ccc(OCC)c(Cl)c2)CC1` reads 10%; that for `CCC(=O)OCCN1CCN(CCN(C(=O)CC)c2ccc(C3CCCC3)cc2)CC1`, 3%.
The result for `CCCS(=O)(=O)NC1CCC2(CC1)OCCO2` reads -18%.
Consider `CC1CN(CC(=O)NCCC#N)C(C)CO1` (configuration not stated), for which the “% Inhibition” value is listed as 1%.
The result for `Cc1noc(-c2csc(-c3c[nH]cn3)n2)n1` reads -1%; that for `CC(C)N1CCN(C(=O)CN2N=C(c3nc(-c4ccccc4)no3)CCC2=O)CC1`, 2%.
The result for `CN1CCN(c2nc(O)c3c(n2)NC(=O)C[C@H]3c2c(F)cccc2F)CC1` reads 0%; that for `O=C(c1ccc2c(c1)OCO2)N1CCn2c1nc1ccccc12`, 3%.
Then `Cc1nn(C)c(Cl)c1CNCc1ccc(N2CCCCC2)nc1`, with -13%; and `COC(=O)C12CCC(C(=O)NC[C@H]3CCCOC3)(CC1)CC2`, with 2%.
On to `CC(C)c1nc(CN(C)[C@@H](C)C(=O)Nc2nccs2)cs1`, for which the “% Inhibition” value is 23%.
Then `O=C(NC1CC1C1CCCCC1)N1CCS(=O)(=O)CC1` (configuration not stated), with -4%; and `Cc1nn(C)c(NC(=O)c2ccc(C(C)(C)C)cc2)c1C1=CCCCC1`, with -5%; and `C[C@H](N)c1ccc(Nc2ncc3cc(-c4ccncc4)ccc3n2)cc1`, with 101%.
The result for `CCn1cc(Cl)c(C(=O)N2N=C3/C(=C/c4ccc5c(c4)OCO5)CCCC3C2c2ccc3c(c2)OCO3)n1` (configuration not stated) reads 8%.
Consider `O=C(CCOCC(F)(F)F)Nc1ccc2c(c1)C(=O)NC2`, for which the “% Inhibition” value was -5%.
Then `O=C(NCc1ccco1)c1nc(-c2ccncc2)cs1`, with 10%.
As for `CCc1ccc(-c2cc3c(=O)n(CC(=O)N4CC(C)CC(C)C4)ncn3n2)cc1` (configuration not stated), the “% Inhibition” value is 11%.
The result for `c1ccc(C(c2ccccc2)N2CCN(c3nn4cnnc4c4ccccc34)CC2)cc1` reads 65%; that for `COc1cccc([C@H]2CC(=O)Nc3c2cnn3C)c1`, -11%.
The result for `CCC(CC)C(=O)Nc1cccc(O)c1` reads 7%; that for `COc1cccc(NC(=O)N2C[C@@H]3C[C@H](NS(C)(=O)=O)[C@H]2C3)c1`, 8%.
As to `CC(C)NC(=O)N1C[C@H]2CCCC(=O)N(Cc3cccc(F)c3)[C@H]2C1`, the “% Inhibition” value stood at 8%.
As for `CCCCN1CCN(C(=O)CN2CCN(Cc3ccc(F)cc3Cl)C2=O)CC1`, the “% Inhibition” value is reported as 1%.
As for `O=C(c1cn[nH]c1-c1ccccc1)N1CCCCCC1`, the “% Inhibition” value is listed as 1%.
The result for `Cc1cc(C)n(-c2nnc(-c3ccccc3)c(-c3ccccc3)n2)n1` reads 10%; that for `C[C@]1(C(=O)O)Nc2ccccc2-c2nc(=O)c(-c3ccccc3)nn21`, 9%.
Then `O=S(=O)(Cc1cc(Cl)cc(Cl)c1)NCCCCn1ccnc1`, with -11%.
Regarding `Cc1ccccc1Cn1cnc2c1c(=O)n(C1CCCCC1)c(=O)n2-c1ccccc1Cl`, the “% Inhibition” value is 82%.
The result for `CC(C)C(C(=O)O)N1Cc2c(cc(O)c3c2OC2(C3)C(C)CCC3C(C)(C)C(O)CCC32C)C1=O` (configuration not stated) reads 5%; that for `CC(C)Cc1nsc(N2CCOC3CCN(C)CC32)n1` (configuration not stated), 11%.
On to `CC(=O)c1cccc(NC(=O)Cn2c(=O)n(CCc3ccccc3)c(=O)c3ccccc32)c1`, for which the “% Inhibition” value is listed as 10%.
Then `O=C(Nc1ccc(Cl)cc1)n1c(=S)oc2cc(Br)ccc21`, with 2%; and `CC1(C)OCc2cc(CNc3ccc4oc(=O)[nH]c4c3)ccc2O1`, with 100%.
Take `O=C(NS(=O)(=O)C1CCOCC1)c1csc(-c2ccco2)n1`: the “% Inhibition” value was -10%.
As to `O=C(c1ccccc1Cl)N1CCC[C@H](n2cnc3ccccc3c2=O)C1`, the “% Inhibition” value is on record as -12%.
Then `COc1ccc(C(=O)n2[nH]c(=O)c(CCO)c2C)cc1`, with 5%; and `Cn1n[n+](CCCCC(Cl)(Cl)Cl)c2ccccc21`, with 52%.
The result for `O=C1CCN(C(=O)COc2ccc(-c3ccccc3)cc2Cl)CCN1` reads -12%; that for `COc1cccc(Oc2nc(N3CCN(C)CC3)nc3c2CN(C(=O)Nc2ccccc2)CC3)c1`, 10%; that for `O=S1(=O)CCN(OCc2ccc(Cl)cc2)CC1`, 15%.
Then `CNC(=O)CNC(=O)c1cccc(Cl)c1`, with 12%.
For the compound `CN1CC[C@H](CN(C)Cc2ccc3cc(O)ccc3c2)C1`, the “% Inhibition” value is 36%.
Regarding `Cc1cccc(C(=O)Nc2nc3cc4sc(NC(=O)c5cccc(C)c5)nc4cc3s2)c1`, the “% Inhibition” value is on record as -8%.
The result for `COc1ccc(C(=O)N(CCO)CCN2CCOCC2)c(OC2CCCC2)c1` reads 11%; that for `COc1ccc(CCNC(=O)c2cc3c(=O)[nH]c(C)cn3n2)cc1OC`, 8%.
The result for `CCCN1C(=O)c2ccccc2N2C(=O)CC[C@@]12C(=O)Nc1ccc(OC)cc1` reads 92%; that for `CC(C)CCn1nnnc1[C@]1(N(C)C)CCCN(C(=O)c2cccn2C)C1`, -12%; that for `OCCNCc1ccc(Cl)cc1Cl`, 6%.

The values above are taken from ChEMBL document CHEMBL4888484, “Replenishing the malaria drug discovery pipeline: Screening and hit evaluation of the MMV Hit Generation Library 1 (HGL1) against asexual blood stage Plasmodium falciparum ,using a nano luciferase reporter read-out” (2022).
